# Test results from PubChem BioAssay (Tox21).
# Inconclusive results are not listed. Values without a mark were called inactive. The call rests on the fitted dose curve; in most records, active means well fitted cell-killing curve with a large enough effect in the repeat runs; inconclusive means weak or mixed curves; inactive means no such curve, though single readings can be large or run the other way.
# Test: qHTS assay to identify small molecule agonists of the peroxisome proliferator-activated receptor delta (PPARd) signaling pathway - cell viability counter screen (AID 743211); further: nearly all actives have a fitted effect of over 55% in size
# Conditions: PPARd-bla HEK293H viability, CellTiter-Glo luminescence, 17 h; series mostly up to 62.6 µM; activity change, negative = cytotoxicity: at the top concentration
# Excerpt: U.S. Tox21 Program National Center for Advancing Translational Sciences [NCATS] NIH Chemical Genomics Center [NCGC] U.S. Environmental Protection Agency [EPA] National Institutes of Environmental Health Sciences [NIEHS] National Toxicology Program [NTP] U.S. Food and Drug Administration [FDA] Tox21 Assay Overview: The peroxisome proliferator-activated receptors (PPARs) are lipid-activated transcription factors of the nuclear receptor superfamily with three distinct subtypes namely PPAR alpha, PPAR delta (PPARd) and PPAR gamma. All these subtypes heterodimerizes with Retinoid X receptor (RXR) and have different physiological functions. […] To identify the compounds that activate PPAR-delta signaling, GeneBLAzer PPAR delta UAS-bla HEK293H cell line (Invitrogen, Carlsbad, CA, USA) containing a beta-lactamase reporter gene under the control of an Upstream Activator Sequence (UAS) was used to screen the Tox21 compound library. The cytotoxicity of the Tox21 compound library against the PPARd-bla cell line was tested in parallel by measuring the cell viability using CellTiter-Glo assay (Promega, Madison, WI) in the same wells.
# Tox21 Assay Protocol Summary: PPARd-bla cells were dispensed at 3000 cells/6uL/well in 1536-well black wall/clear bottom plates using a Multidrop Combi (Thermo Fisher Scientific, Waltham, MA) dispenser. After the assay plates were incubated at 37 C and 5% CO2 for 5 h, 23 nL of compounds dissolved in DMSO, positive controls or DMSO only was transferred to the assay plate by a Pintool station (Kalypsys, San Diego, CA). The assay plates were incubated at 37C for 17 h. After 1 uL of LiveBLAzerTM B/G FRET substrate was added using a Bioraptr Flying Reagent Dispenser (FRD) workstation (Beckman Coulter, Indianapolis, IN, USA), the plates were incubated at room temperature for 2 h, and fluorescence intensity was measured by an Envision plate reader (PerkinElmer, Shelton, CT). For cell viability readout that measures cytotoxicity, 3 ul/well of CellTiter-Glo reagent was added into the assay plates using a Bioraptr FRD. After 30 min incubation at room temperature, the luminescence intensity in the plates was measured using a ViewLux plate reader (PerkinElmer).
# On the % scale 0 is the no-effect control and ±100 the full control effect.
row,SMILES,"activity change, negative = cytotoxicity"
1,O=C(OCC1(COC(=O)c2cccnc2)CCCC(COC(=O)c2cccnc2)(COC(=O)c2cccnc2)C1O)c1cccnc1,2.51%
2,COCCc1ccc(OCC2CO2)cc1 (stereo not given),-1.06%
3,COC(=O)c1ccccc1C(=O)c1ccc(OCCN2CCCCC2)cc1,-0.27%
4,CCCCNC1CC(C)(C)NC(C)(C)C1,3.05%
5,O=C(/N=N/C(=O)OCc1ccccc1)OCc1ccccc1,2.54%
6,C[C@@H]1O[C@@H](O[C@@H]2[C@@H](O)[C@H](OCCc3ccc(O)c(O)c3)O[C@H](CO[C@@H]3O[C@H](CO)[C@@H](O)[C@H](O)[C@H]3O)[C@H]2OC(=O)/C=C/c2ccc(O)c(O)c2)[C@H](O)[C@H](O)[C@H]1O,-4.55%
7,COc1ccc2c(c1)C(=O)N(CCc1ccc(S(=O)(=O)NC(=O)NC3CCCCC3)cc1)C(=O)C2(C)C,-7.91%
8,CCCCNc1ccc(C(=O)OCCN(C)C)cc1,-10.4%
9,Nc1nnc(-c2cccc(Cl)c2Cl)c(N)n1,10.6%
10,Cc1ccc(S(=O)(=O)O)c(C)c1,-6.15%
11,CN(CCOc1ccc(NS(C)(=O)=O)cc1)CCc1ccc(NS(C)(=O)=O)cc1,-0.706%
12,CC(=O)Nc1cccc(C)c1,-2.12% [at 81.1 µM]
13,COCCOC(=O)C1=C(C)NC(C)=C(C(=O)OC(C)C)C1c1cccc([N+](=O)[O-])c1 (stereo not given),-8.54%
14,CCCCOC(=O)c1ccccc1,0.0164%
15,CC(C)c1ccc2cc(C(C)C)ccc2c1,14.8%
16,CC1(CO)CN(c2ccccc2)NC1=O (stereo not given),-6%
17,O=C(Nc1ccc(Cl)c(Cl)c1)C1CC1,-14.9%
18,COc1ccc(S(=O)(=O)N2c3ccc(Cl)cc3[C@@](O)(c3ccccc3Cl)[C@H]2C(=O)N2CCC[C@@H]2C(N)=O)cc1OC,-0.291%
19,O=C(O)C(=O)Cc1ccccc1,0.396%
20,CC1COc2ccccc2N1 (stereo not given),1.77%

row,SMILES,"activity change, negative = cytotoxicity"
1,CC(C)(C)c1nnc(NS(=O)(=O)c2ccc(N)cc2)s1,2.6%
2,O=P(O)(O)OP(=O)(O)O,3.57%
3,CCCCCCCCCC(C)=O,0.113% [at 81.1 µM]
4,CC(C)C[C@H](NC(=O)CNC(=O)[C@H](Cc1ccc(O)cc1)NC(=O)[C@H](CO)NC(=O)[C@H](Cc1c[nH]c2ccccc12)NC(=O)[C@H](Cc1cnc[nH]1)NC(=O)[C@@H]1CCC(=O)N1)C(=O)N[C@@H](CCCN=C(N)N)C(=O)N1CCC[C@H]1C(=O)NCC(N)=O (stereo in doubt),2.14%
5,CN(C)CCOCCO,-11.5%
6,OCCC(F)(F)C(F)(F)C(F)(F)C(F)(F)C(F)(F)C(F)(F)C(F)(F)C(F)(F)F,6.3%
7,CCOC(=O)c1ncn2c1CN(C)C(=O)c1cc(F)ccc1-2,3.15%
8,Oc1cn2c(n1)Nc1ccc(Cl)c(Cl)c1C2,6.74% [at 29.1 µM]
9,O=C1c2cccc3c2[C@H](CCC3)CN1[C@@H]1CN2CCC1CC2,-11.6%
10,C=C1CC/C=C(\C)CC[C@@H]2[C@@H]1CC2(C)C,0.427%
11,O=C(OCC(COC(=O)c1cccnc1)(COC(=O)c1cccnc1)COC(=O)c1cccnc1)c1cccnc1,0.0482%
12,Cc1c(I)c(=O)n(-c2ccccc2)n1C,0.535%
13,O=C(NCCN1CCOCC1)c1ccc(Cl)cc1,-0.253%
14,C[C@H](CCC(=O)O)[C@H]1CC[C@H]2[C@@H]3C(=O)C[C@@H]4CC(=O)CC[C@]4(C)[C@H]3CC(=O)[C@]12C,2.39%
15,NS(=O)(=O)c1cc2c(cc1Cl)CN(C1CCCCC1)C2=O,8.46%
16,NC(CO)C(=O)NNCc1ccc(O)c(O)c1O (stereo not given),14.1%
17,COc1ccc2c(c1OC)C(=O)O[C@@H]2[C@H]1c2c(cc3c(c2OC)OCO3)CCN1C,1.03%
18,Cc1ccccc1OCC(O)CO (stereo not given),0.836%
19,CCCCC(CC)COCCO (stereo not given),0.723%
20,NS(=O)(=O)c1ccc(NC(=O)CCC(=O)O)cc1,-1.2%
